# Bioassay records from PubChem BioAssay.
# PLK1 PBD inh: inhibitors of human PLK1 polo-box domain binding; P53350; Plk1 PBD binding of FITC phosphopeptide, fluorescence polarization; Potency, µM, for the others: max response, negative = inhibition, actives largely listed as inhibitors; actives 2.8% (n = 360,000); note: series mostly up to about 57 µM; nearly all actives have a fitted effect of over 65% in size
# Sfp inh: inhibitors of Bacillus subtilis Sfp phosphopantetheinyl transferase | Q9F4F7 | Biochemical Sfp PPTase activity, qHTS | Potency, µM, for the others: largest response in the series, negative = inhibition, actives largely listed as inhibitors | actives 3.5% (n = 310,000);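 note: the enzyme is Sfp with the accession as filed and its product quenches rhodamine fluorescence; 0% = enzyme reaction without inhibitor and -100% = no enzyme wells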
#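 Fluorescence-quenching assay with 15 nM Sfp, 5 uM rhodamine-CoA and 12.5 uM BHQ-2-labelled ybbR peptide in pH 7.6 Hepes/MgCl2 buffer. Enzyme was pre-incubated with compound for 15 min at room temperature. Rate was taken from the 30-min fluorescence change (525/598 nm).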
# mIDH1 inhibitor: human IDH1 R132H inhibition | Potency, µM (highest dose often 76.6 µM), without a hit: at the highest dose activity change, negative = inhibition, most hits filed as inhibitors | O75874 | actives 0.093% (n = 390,000) | IDH1-R132H enzyme, NADPH consumption, diaphorase/resazurin fluorescence | AID 602179; note: nearly all actives have a fitted effect of over 65% in size
# Target sequence (O75874 whole entry R132H, stated change not applied): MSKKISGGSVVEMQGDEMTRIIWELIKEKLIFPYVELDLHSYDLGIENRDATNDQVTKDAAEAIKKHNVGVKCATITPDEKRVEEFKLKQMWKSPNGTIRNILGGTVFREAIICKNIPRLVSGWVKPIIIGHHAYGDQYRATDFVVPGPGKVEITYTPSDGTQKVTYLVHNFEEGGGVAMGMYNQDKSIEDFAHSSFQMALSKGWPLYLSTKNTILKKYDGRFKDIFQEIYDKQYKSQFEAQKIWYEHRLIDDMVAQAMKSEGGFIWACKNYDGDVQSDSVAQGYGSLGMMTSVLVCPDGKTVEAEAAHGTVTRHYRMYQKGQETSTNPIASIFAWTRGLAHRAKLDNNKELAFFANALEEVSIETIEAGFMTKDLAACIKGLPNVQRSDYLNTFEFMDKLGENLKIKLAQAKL
#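 IDH1-R132H (0.5 ug/mL) preincubated 30 min with compound, then NADPH (0.016 mM) and alpha-KG (2 mM) added; 80 min at RT, pH 7.5. Remaining NADPH coupled via diaphorase/resazurin to fluorescence (540/590 nm); concentration-response curves normalized to no-enzyme control.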
# TrxR1 inh: inhibitors of rat thioredoxin reductase 1. O89049. recombinant rTrxR1, NADPH fluorescence consumption, selenite substrate. Potency, µM (series often up to 114 µM), for the others: at the top dose activity change, negative = inhibition, actives largely listed as inhibitors. actives 1% (n = 390,000); note: nearly all actives have a fitted effect of over 65% in size
#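 Rat TrxR1 (90 nM in the dispensed reagent) was pre-reduced with 400 uM NADPH for 5 min at room temperature, then incubated with compound for 15 min. After 400 uM selenite was added, NADPH fluorescence (Ex 340/Em 450 nm) was followed for 8 min.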
# VDR inhibitor: inhibitors of human vitamin D receptor; Potency, µM, inactives show max response, negative = inhibition, most hits filed as inhibitors; actives 0.93% (n = 400,000); VDR-SRC2-3 peptide fluorescence polarization, 2 h
#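 After 23 nl compound addition and a short centrifugation, plates sat for 2 hours at ambient temperature; polarization of fluorescence then indicated loss of VDR binding to peptide SRC2-3.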
# TrxR1 substrate: rat thioredoxin reductase 1 substrate activity; O89049; purified TrxR1 substrate turnover, NADPH consumption readout; Potency, µM (highest dose often 114 µM), inactives show at the highest dose activity change, negative = substrate turnover; actives 0.01% (n = 390,000); note: nearly all actives have a fitted effect of over 50% in size
#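 Rat TrxR1, dispensed at 90 nM, was prereduced with 400 uM NADPH (final) for 5 min at ~22 deg C, then incubated with compound 15 min before 400 uM selenite. A first-read NADPH fluorescence drop versus no-compound background flagged substrates.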
# The depositor's hits bear a star; ? = inconclusive; nt = no result given; [ ] = dose if it differs, or a comment. In the library only some 5.2% were active in any assay of this set; here they are far more common. Calls come from the whole dose curve; as a rule, active = well fitted curve in the direction sought with a large enough effect; inconclusive = small, poorly fitted or top-dose-only effect, or another doubt; inactive = no such curve, though single readings can be large; an effect the other way counts as inactive or inconclusive. Unless noted, % is set by controls: 0 for no effect and ±100 for the full control effect; potency is the fitted concentration of half-maximal effect.
SMILES,PLK1 PBD inh,Sfp inh,mIDH1 inhibitor,TrxR1 inh,VDR inhibitor,TrxR1 substrate
COc1cc2c(cc1OC)C(c1ccc(SC)cc1)CC(=O)N2 (stereo not drawn),0%,89µM*,0%,22%,2%,3%
COc1ccc(NC(=O)CSC2=C(C#N)C(c3ccco3)C3=C(CCCC3=O)N2)c(OC)c1 (stereo not drawn),-4%,?,5%,-6%,2%,3%
CCCn1c(SCC(=O)Nc2cc(C)on2)n[nH]c1=O,-2%,nt,-3%,13%,-5%,0%
COc1ccc(Nc2nnc(SCc3cc(=O)n4ccsc4n3)s2)cc1,?,56µM*,22%,0%,-14%,2%
COc1ccc(-c2cc(C(=O)Nc3c(Cl)cc(Cl)cc3Cl)c3ccccc3n2)cc1OC,-3%,?,-1%,79µM*,-1%,129%
CCOC(=O)C(C(C)=O)c1c(Br)c(O)c(O)c2c(C(=O)c3ccc(C)cc3)coc12 (stereo not drawn),-4%,13µM*,4%,?,-4%,4%
c1ccc(-c2ccccc2OCCOCCN2CCOCC2)cc1,3%,?,6%,17%,-16%,4%
Cc1cccc(NC(=O)C2CCN(c3ncnc4c3nc3n4CCCCC3)CC2)n1,27µM*,3%,-3%,16%[57.1 µM],-24%,7%[57.1 µM]
C#CCSc1nc2sc3c(c2c(=O)n1-c1cccc(OC)c1)CCN(C(C)=O)C3,nt,nt,?,?,-12%,-7%
Cc1oc2cc(O)ccc2c(=O)c1-c1nncn1-c1ccccc1,30µM*,19%,9%,-32%,8%,12%
Cc1cc(C(=O)OCC(=O)Nc2cccc(S(=O)(=O)N3CCOCC3)c2)c(C)o1,27µM*,-8%,7%,-3%,-18%,-1%
Cc1ccc(S(=O)(=O)c2nc(-c3ccc(F)cc3)oc2N2CCOCC2)cc1,-6%,-10%,-5%,?,4%,-1%
C=CCOc1ccc(/C=C2\SC(=S)N(NS(=O)(=O)c3ccc(C)cc3)C2=O)cc1,27µM*,-3%,-2%,-14%,-15%,-7%
CC1=C(C(=O)N(C(C)C)C(C)C)CC(CC(=O)NCCCCc2ccccc2)C(=O)N1Cc1ccc(C(C)(C)C)cc1 (stereo not drawn),-13%,nt,nt,nt,nt,nt
COc1nccnc1NS(=O)(=O)c1ccc(NC(=S)NC(=O)c2ccc(F)cc2)cc1,-10%,50µM*,5%,?,-6%,3%
Cc1cccc2sc(NC(=O)C3CCCO3)nc12 (stereo not drawn),-16%,27%,5%,16%,-5%,5%
CCC(C(=O)O)C1OC(C(C)C(O)C(C)C(=O)C(CC)C2OC3(C=CC(O)C4(CCC(C)(C5CCC(O)(CC)C(C)O5)O4)O3)C(C)CC2C)C(C)CC1C (stereo not drawn),nt,15%,nt,nt,1%,nt
Cc1cccc(NC(=O)C(=O)NCCc2csc(-c3ccc(F)cc3)n2)c1C,nt,nt,13%,20%[57.1 µM],13%,0%[57.1 µM]
N=C1/C(=C/c2cccs2)C(=O)N=C2SN=C(SCc3ccccc3)N12,27µM*,4%,0%,8%,12%,3%
CCN(CC)C(=O)c1sc2nc(Cc3ccccc3)[nH]c(=O)c2c1C,30µM*,-2%,0%,14%[57.1 µM],?,2%[57.1 µM]
Fc1ccccc1Cn1nnc2c(-n3ccnc3)ncnc21,24µM*,-4%,4%,11%[57.1 µM],?,10%[57.1 µM]
COc1ccc(OC)c(NC(=O)CN(c2ccccc2OC)S(=O)(=O)c2ccc(C)cc2)c1,nt,nt,5%,27%,1%,7%
CCCCC(=O)NNC(=S)NC(=O)c1ccc([N+](=O)[O-])cc1,24µM*,20µM*,6%,?,?,0%
CC1(C(=O)N2CCCCC2)CCN1C(=O)c1ccccc1CCc1ccccc1 (stereo not drawn),-3%,nt,nt,nt,nt,nt
O=C(CSc1nnc(CNc2ccc(F)cc2)o1)N1CCCc2ccccc21,27µM*,-10%,18%,1%,?,-8%
Cc1[nH]n(-c2ccc([N+](=O)[O-])cc2)c(=O)c1C=NCCc1c(C)[nH]c2ccccc12,-11%,79µM*,4%,-4%,-13%,-12%
